Compound activity: PubChem, The Scripps Research Institute Molecular Screening Center
Most compounds without a hit are left out; they make up all but 3.4% or so of the library.
PLC-gamma1 inh: inhibitors of human phospholipase C gamma1. P19174. purified PLC-gamma1, fluorogenic substrate, fluorescence. inhibition, % at 12.2 µM. 0.84% of 370,000 active. AID 720700
ADAM17 inh: ADAM17 inhibition, QFRET primary screen; inhibition, % at 6.95 µM; 0.83% of 370,000 active; P78536; recombinant ADAM17, EDANS/DABCYL FRET peptide cleavage;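 active means inhibition above the mean of compounds lying between control limits plus 3 SD, set per campaign, cut at about 8.5% in these data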;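 further: 0% = DMSO-only wells as the low control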
PLCb3 inh: inhibitors of human phospholipase C beta3; 0.18% of 370,000 active; Purified PLC-beta3, fluorogenic substrate, fluorescence; Q01970; inhibition, % at 12.2 µM; in the data active means inhibition above about 11%;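 further: 0% = median of compound wells on plate and 100% = full blocker control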
ADAM10 inh: inhibits human ADAM10. 0.62% of 370,000 active. inhibition, % at 7 µM. O14672. AID 720582. recombinant ADAM10, EDANS/DABCYL FRET peptide cleavage, 3 h;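 active means inhibition above a per-campaign cutoff equal to the mean of compounds falling between control-based bounds plus 3 SD, cut at about 20% in these data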;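 further: 0% = DMSO wells while the 100% control is not disclosed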
Target sequence (O14672 214-748 limits assumed): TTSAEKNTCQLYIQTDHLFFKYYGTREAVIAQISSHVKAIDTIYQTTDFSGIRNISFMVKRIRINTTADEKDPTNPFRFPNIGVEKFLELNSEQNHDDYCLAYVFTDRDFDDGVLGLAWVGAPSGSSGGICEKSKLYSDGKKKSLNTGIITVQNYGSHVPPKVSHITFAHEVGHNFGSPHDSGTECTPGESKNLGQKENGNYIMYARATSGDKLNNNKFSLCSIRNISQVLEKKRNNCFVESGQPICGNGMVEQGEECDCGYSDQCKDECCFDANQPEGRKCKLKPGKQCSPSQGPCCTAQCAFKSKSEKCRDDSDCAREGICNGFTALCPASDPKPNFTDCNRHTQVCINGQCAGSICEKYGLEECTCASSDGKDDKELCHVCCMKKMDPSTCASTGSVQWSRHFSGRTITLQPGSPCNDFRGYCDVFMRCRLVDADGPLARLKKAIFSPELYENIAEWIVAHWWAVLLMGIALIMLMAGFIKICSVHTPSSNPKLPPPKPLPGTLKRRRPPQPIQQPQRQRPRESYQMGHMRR
KLK7 zymogen act: activators of human kallikrein-7 zymogen; P49862; purified proKLK7, EDANS-DABCYL substrate fluorescence; 100% is mature enzyme control, 0% vehicle; activation, % at 7 µM; 0.9% of 370,000 active;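 active means activation above the mean of all tested compounds plus 3 SD, computed per campaign excluding outliers beyond control limits, cut at about 13% in these data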
HGIII-sPLA2 inh: Inhibits HGIII-sPLA2 liposome hydrolysis, primary screen; Q9NZ20; QFRET BODIPY PC-A2 liposome hydrolysis, fluorescence; inhibition, % at 12.2 µM; 0.56% of 370,000 active;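 active means inhibition above mean plus 3 SD of compounds lying within the high and low control bounds, cut at about 19% in these data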;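 further: 0% = median of test compound wells and 100% = no enzyme DMSO wells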
PLCgamma1 ctr: counter-screen for PLC-beta3 inhibitors: inhibitors of human PLC-gamma1. shares compounds with PLC-gamma1 inh. purified PLC-gamma1, fluorogenic substrate, fluorescence. inhibition, % at 12.3 µM. 3.1% of 3,300 active
PLCbeta3 conf: confirmation of human PLC-beta3 inhibitors | shares compounds with PLC-gamma1 inh | purified PLC-beta3, fluorogenic substrate fluorescence | inhibition, % at 12.3 µM | 1% of 3,300 active; in the data active means inhibition above about 11%
* = called active by the depositor; / = no result given. Unless noted, no stated cut-off is given here; in the data, active means inhibition above about 9.5%; inactive means the rest.

SMILES	PLC-gamma1 inh	ADAM17 inh	PLCb3 inh	ADAM10 inh	KLK7 zymogen act	HGIII-sPLA2 inh	PLCgamma1 ctr	PLCbeta3 conf
CCCC1CCC2(CC1)CCC2OC(=O)Nc1cc(C)cc(C)c1 (configuration not stated)	-1	-3	2	1	/	-14	/	/
Cc1ccc(S(=O)(=O)N=C2SCCCS2)cc1	9.9*	7	3	5	0	-3	-3	1
Cc1ccccc1CN1CCCCC(NC(=O)c2ccc(F)c(F)c2)C1=O (configuration not stated)	2	0	2	3	-1	-5	/	/
CCCCCn1c(C(C)NC(=O)CCC)nc2ccccc21 (configuration not stated)	7	-1	14*	8	0	4	-6	-1
O=C(COC(=O)/C=C/c1ccccc1[N+](=O)[O-])Nc1ccc(OC(F)F)cc1	11*	2	1	-2	-1	2	-5	-3
Cn1c(N)c(C(=O)CSc2nc3ccccc3c(=O)n2Cc2ccccc2)c(=O)n(C)c1=O	11*	2	5	10	-1	8	-5	-4
COC(=O)CNC(=O)[C@H](Cc1ccccc1)NC1(C(=O)NCCc2c[nH]c3ccccc23)CCCCC1	5	4	1	6	/	-53	/	/
c1csc(-c2nnc(SCc3cccc4ccccc34)o2)c1	-2	2	0	13	1	-11	/	/
COc1ccccc1NC1=NCC(=O)N1Cc1ccccc1	-2	-3	2	-6	-1	-1	/	/
Cc1cc2oc(=O)cc(CN3CCOCC3)c2cc1C(C)C	-7	-3	-2	-10	-1	-4	/	/
CC(C)C(OC(=O)c1cc2c(s1)CCCCC2)C(=O)NC(N)=O (configuration not stated)	18*	-1	3	8	0	18	-4	-3
O=C(O)c1ccc(S(=O)(=O)N2CCCc3ccccc32)cc1	9.9*	3	0	4	0	2	-4	1
O=C1CC(c2ccc(F)c(Br)c2)C2=C(CCCC2=O)N1 (configuration not stated)	0	-1	-1	-1	1	-1	/	/
Cn1c(COc2ccccc2)nnc1SCC(=O)Nc1ccc(OCc2ccccc2)cc1	0	3	3	4	0	-3	/	/
C[C@H](CO)N1C[C@H](C)[C@@H](CN(C)C(=O)Nc2ccccc2)Oc2c(NS(=O)(=O)c3ccc(F)cc3)cccc2C1=O	5	5	11*	1	0	1	-4	-1
CCOC(=O)[C@]12CCCC=C1N(CCCOC)C(=O)[C@@H]2CC(=O)NCCCCc1ccccc1	4	-1	0	-4	1	-9	/	/
CCC[C@@H](/C=C/C(=O)OC(C)(C)C)Sc1ccccc1OC	-2	1	4	2	0	1	/	/
COc1ccc(N2CCN(CCCNC(=O)COc3ccc(F)cc3)CC2)cc1	0	-3	0	-4	0	6	/	/
Cc1ccnc(NC(=O)c2ccc(Cl)c(NC(=O)C(C)Oc3ccccc3)c2)c1 (configuration not stated)	9.9*	4	5	4	0	9	-5	-4
Cc1cc(C2=NNC(=NC3CC3)SC2)c(C)n1-c1c(C)n(C)n(-c2ccccc2)c1=O	-3	0	-5	0	0	-3	/	/
CCn1cc(Br)c(C(=O)NCc2ccco2)n1	10*	5	9	7	0	-1	-7	-3
Cc1cc(-c2n[nH]c(=S)n2N=Cc2cccc(Oc3ccccc3)c2)n[nH]1	-2	-1	4	-3	0	4	/	/
COc1ccccc1NC(=O)CSc1nnc(COc2ccc(Cl)cc2)n1Cc1ccco1	-3	-2	-2	-3	1	-11	/	/
O=Cc1cc(N=Nc2cccc(C(=O)O)c2)ccc1O	14*	-2	1	-10	-1	5	29*	1
O=C(CSc1nnc(-c2ccco2)n1-c1ccc(Cl)cc1)Nc1ccc(S(=O)(=O)Nc2nccs2)cc1	5	7	4	17	0	-35	/	/
SMILES	PLC-gamma1 inh	ADAM17 inh	PLCb3 inh	ADAM10 inh	KLK7 zymogen act	HGIII-sPLA2 inh	PLCgamma1 ctr	PLCbeta3 conf
CN1CCCN(S(=O)(=O)c2ccc3c(c2)CCC(=O)N3)CC1	0	-3	0	-8	0	5	/	/
CN(C)S(=O)(=O)c1ccc(NC(=O)CN2CCN(C(c3ccccc3)c3ccccc3)CC2)cc1	11*	0	1	6	0	3	-1	-1
O=C(NNC(=S)Nc1cccc(Cl)c1)c1ccccc1	0	-3	-7	7	0	17	/	/
O=C(NCc1cccs1)C1CCC(CNS(=O)(=O)c2ccccc2)CC1 (configuration not stated)	12*	8	5	9	0	1	4	5
CC(C)n1c(SCC(=O)Nc2ccccc2)nc2c1c(=O)[nH]c(=O)n2C	3	3	-8	6	1	-4	/	/
CC(C)COP(=O)(CNC(=O)CN1C(=O)c2ccccc2S1(=O)=O)OCC(C)C	9.8*	7	1	6	1	-2	-9	-3
CC1(C)CC(NC(=O)c2ccncc2)CC(C)(C)N1O	11*	1	1	-2	0	3	-9	-5
NNC(=O)c1cc2c(s1)-c1cc(Cl)ccc1SC2	-122	-15	-170	-40	6	-2	/	/
Cc1nn(-c2ccccc2)c2sc(C(=O)N3CCN(S(=O)(=O)c4ccc(Br)s4)CC3)cc12	-3	-4	1	-9	1	-2	/	/
CCOC(=O)C1CCN(Cc2ccc(O)c(OC)c2)CC1	12*	2	3	-1	1	4	-1	0
CCCC[C@H]1C2CC(OC(=O)Nc3ccc(C#N)cc3)C(C2)[C@H]2CCCCN21 (some centres not stated)	0	-11	-4	-13	-1	3	/	/
Cc1nccn1CCOc1ccccc1Cl	10*	6	1	9	0	3	-6	-1
Cc1onc(-c2ccccc2Cl)c1C(=O)N1CCOC12CCCCC2	4	2	11*	5	0	-3	1	4
COc1cc(S(=O)(=O)N2CCC(O)(c3cccc(C(F)(F)F)c3)CC2)ccc1-n1cnnn1	1	0	0	2	0	-14	/	/
